In ChEMBL document CHEMBL4513216, “Probing the Open Global Health Chemical Diversity Library for Multistage-Active Starting Points for Next-Generation Antimalarials” (ACS Infect Dis, 2020):
Screen size: about 69,000 compounds; about 8,600 (12%) showed an effect of 50% or more. Shown is part of a subset that was picked to be rich in strong results.

The compounds below were run on Plasmodium berghei (assay: Screen against P. berghei liver stage (PbLuc), transformed with Luciferase, at 10uM). Conditions: tested at 10 uM.
Type: functional, HepG2
`O=C(NC1CCN(C2CC2)CC1)c1cn(-c2ccc(Cl)cc2)nn1` was tested, and the INHIBITION was -6.51%. For `O=C(c1ccccn1)N1CCn2cnc(COCC3CC3)c2C1`, the INHIBITION was 19.7%. Work on `O=C(NS(=O)(=O)c1ccc(Cl)cc1F)c1cccc2c1OCCO2` yielded an INHIBITION of 50%. For `Cc1cc(O)cc(=O)n1CCCC(=O)Nc1n[nH]c2cccc(F)c12`, the INHIBITION was 5.03%. Work on `O=C(c1ccc(Cl)cc1)N1CCC(N2CCCNC2=O)CC1` yielded an INHIBITION of 40.8%. For `C/N=C1\c2cc3cc(OC)ccc3n2CCN1C`, the INHIBITION was -6.09%. `CSCC(=O)N1CCc2c(cnc(C)c2-c2noc(-c3ccco3)n2)C1` was tested, and the INHIBITION was 33%. `c1ccc2c(c1)OCCCC2NCc1nnc2n1CCCCC2` (stereo unspecified) was tested, and the INHIBITION was -0.55%. For `CCCS(=O)(=O)N1C[C@H]2CC[C@@H](C1)N(Cc1cscn1)C2=O`, the INHIBITION was 53.3%. With `CS(=O)(=O)N1CCc2sc(C(=O)NCCc3ccccn3)cc21` the INHIBITION was -47.8%. `c1cnc(N2CCCC(NCc3cccc4c3OCCO4)C2)nc1` (stereo unspecified) showed an INHIBITION of 22.9%. `CC(c1nccs1)n1cc(-c2cc(CN3CCCCC3)cs2)nn1` (stereo unspecified) showed an INHIBITION of 21.5%. With `CC(C)(C)C(=O)NCCc1cc(N2CCOCC2)nc(NC2CC2)n1` the INHIBITION was 30.15%. With `Cc1cnc(CN(C)C2CCN(CCCc3ccccc3)C2)o1` (stereo unspecified) the INHIBITION was -9.37%. For `CCOCCCNC(=O)Nc1ccc(F)c(C(N)=O)c1`, the INHIBITION was 7.67%. For `CN1CCN(CCc2ncnn2-c2ccc3c(c2)OCO3)CC1`, the INHIBITION was 89.9%. With `Cn1cnc2ccc(NC(=O)CCCn3cccn3)cc2c1=O` the INHIBITION was 2.84%. `CCc1nnc2n1CCN(C(=O)c1cc(Cl)c[nH]1)C2` showed an INHIBITION of 24.39%. In the case of `CN(C)C[C@@H]1CN(C(=O)CCC2CCCC2)C[C@@H]1CO`, the INHIBITION is reported as 28.2%. `O=C1CC(c2ccncc2)C2(CCN(CCO)CC2)N1` (stereo unspecified) gave an INHIBITION of 47.8%. Work on `COc1ccc(C2CCCN2c2cnccn2)c(OC)c1` (stereo unspecified) yielded an INHIBITION of 31.6%. Compound `O=C(c1c2c(N3CCCC3)ncnc2n2ccccc12)N1CCCC1` has an INHIBITION of 47.4%. Compound `Cc1cnn(Cc2cc(F)ccc2F)c1NC(=O)NC1CC1` has an INHIBITION of 35.6%. For `Cc1nc(C)n(C2CCCN(C(=O)c3ncoc3C(C)C)C2)n1` (stereo unspecified), the INHIBITION was 38.5%. For `Cc1n[nH]c(C)c1CCC(=O)NCC1CCCN(C2CCCC2)C1` (stereo unspecified), the INHIBITION was 38.6%. Compound `CC(C)c1ccccc1NC(=O)N1C[C@H]2CC[C@@H](C1)N(C)C2=O` has an INHIBITION of -14.5%. In the case of `CNC(=O)CCN(C)c1nc(-c2ccncc2)nc2c1CCNC2`, the INHIBITION is reported as 35.8%. `Cc1cnc(CN(C)C2CCN(Cc3nccn3C)C2)o1` (stereo unspecified) was tested, and the INHIBITION was 13.3%. For `CCOc1ccc(OCCN2CCC(N3CCNC3=O)CC2)cc1`, the INHIBITION was 81.8%. `Cc1cc(C)n(CC(=O)N2CCCC2c2cc3cccnc3[nH]2)n1` (stereo unspecified) showed an INHIBITION of 9.05%. For `CNC(=O)CN(C)Cc1ccc(F)cc1Cl`, the INHIBITION was -154%. `O=C(NCc1ccncc1)c1nc2c(o1)CN(C(=O)c1cccnc1)C2` was tested, and the INHIBITION was 29%. With `Cn1cc(CN2C[C@@H]3COC[C@]3(CNC(=O)c3ccsc3)C2)cn1` the INHIBITION was 34.7%. `CCC(NC(=O)Nc1ccc(OC)c(C)c1)c1ccncc1` (stereo unspecified) showed an INHIBITION of 26.6%. In the case of `O=S(=O)(C1CC1)N1CCn2c(Cn3cccn3)cnc2C1`, the INHIBITION is reported as 41%. `CCCNC(=O)Cn1nc(C(C)C)c2cnn(C(C)(C)C)c2c1=O` was tested, and the INHIBITION was -7.35%. `O=C(O)c1cc(C2CC2)nc2c(Cl)cnn12` was tested, and the INHIBITION was 29.2%. In the case of `COc1ccc(CCCC(=O)N2CCCC(n3cncn3)C2)cc1` (stereo unspecified), the INHIBITION is reported as 54.8%. With `COCC1CN(Cc2sccc2C)Cc2nnn(CC3CC3)c21` (stereo unspecified) the INHIBITION was -42.9%. With `CSc1ccc(-c2noc(CN(Cc3ccccc3)C(C)C)n2)cc1` the INHIBITION was 46.1%. Work on `CN(C)CCn1c2c(ccc1=O)CCN(Cc1cnn(C)c1)CC2` yielded an INHIBITION of -3.26%. `CO[C@@H]1CCN(S(=O)(=O)N(C)C)[C@@H]2CN(Cc3cccnc3)C[C@@H]21` gave an INHIBITION of 36.2%. Compound `Cc1cnc(N)c(C(=O)C2CCN(C(=O)C3CCC3)CC2)c1` has an INHIBITION of 13.5%. `CC(NC(=O)NCc1cccnc1N(C)C)c1ccc(F)cc1` (stereo unspecified) showed an INHIBITION of -12.1%. In the case of `CC(=O)N1CCC(c2nccnc2-c2ccc(F)c(F)c2)CC1`, the INHIBITION is reported as 26.8%. `CC(C)N1CCCC(CNC(=O)CN(C)S(=O)(=O)c2ccccc2)C1` (stereo unspecified) was tested, and the INHIBITION was -3.21%. Work on `Cc1ccc(N2CCC(c3cc(Cc4ccccc4)n[nH]3)CC2)nn1` yielded an INHIBITION of 20.9%. With `c1cc(-c2cnccn2)cc(-c2ccn(CCCN3CCCCC3)n2)c1` the INHIBITION was 26.9%. Compound `CC[C@@H]1N(Cc2ccco2)CCC[C@]12CCC(=O)N2C` has an INHIBITION of 6.27%. `CCC[C@H]1CN(S(C)(=O)=O)C[C@@H]1NC(=O)CCOCC` showed an INHIBITION of 27.6%. Compound `Cc1ccc(-c2cn[nH]c2C2CCCN(c3nccc(N)n3)C2)cc1` (stereo unspecified) has an INHIBITION of 47.2%. In the case of `CC(C)n1nc(O)c2c1NC(=O)CSC2c1cnn(C)c1` (stereo unspecified), the INHIBITION is reported as 9.36%. With `CNC(=O)C1(CCCc2cnccn2)CCN1Cc1ccc(C)cc1` (stereo unspecified) the INHIBITION was 24.585%. `C[C@@H]1CN(Cc2c[nH]c(CC3CCCC3)n2)CC[C@]1(C)O` was tested, and the INHIBITION was 15%. With `CCn1cc(CNC(=O)C2CCCC2)cn1` the INHIBITION was 38.3%. Work on `COCC1c2c(cnn2C)CCN1Cc1ccc(C)cc1` (stereo unspecified) yielded an INHIBITION of 31.7%. Compound `CC(C)(C)n1cc(C(=O)N2CCN(Cc3ccncc3)CC2)cn1` has an INHIBITION of 24.15%. With `OCC(CO)N1CCC(c2nccnc2Nc2cnccn2)CC1` the INHIBITION was -42.9%. With `OC1(Cn2ccc3ncccc32)CCN(Cc2cc(F)cc(F)c2)CC1` the INHIBITION was 54.4%. In the case of `CC(C)=CCN1CCN(Cc2nccn2C)C(C)C1` (stereo unspecified), the INHIBITION is reported as 35.77%. For `O=C(c1ccc2sccc2c1)N1CCC(C(=O)O)(n2cccn2)CC1`, the INHIBITION was -16.6%. `Cc1cnn(CC2CCCN2Cc2noc(C(C)C)n2)c1` (stereo unspecified) gave an INHIBITION of 25.6%. Work on `COc1ccccc1OC1CN(C(=O)c2ccccc2C(C)=O)C1` yielded an INHIBITION of 65.7%. For `Cc1ccc(N2CCC3(CCN(C(=O)N(C)C)CC3)CC2)nn1`, the INHIBITION was 35.4%. Work on `c1cncc(C2COC3(CCN(CC4CCOCC4)CC3)C2)c1` (stereo unspecified) yielded an INHIBITION of 23.3%. `COc1ccncc1NCc1ccsc1` showed an INHIBITION of 71.3%. `CCc1noc(CN2CCN(C(=O)C3CC3)CC2)n1` was tested, and the INHIBITION was 54.4%. `Cc1nnc(N2CCCC3(CN(Cc4ccncc4)CCO3)C2)o1` (stereo unspecified) showed an INHIBITION of 10.1%. With `CS(=O)(=O)N1CCC(NC(=O)COc2cccc(Cl)c2)CC1` the INHIBITION was -35.7%. `O=C(c1cnc(C2CC2)nc1)N1CCCC(c2nccs2)C1` (stereo unspecified) gave an INHIBITION of 52%. Compound `Cn1cnc2c1C(COCC1CCOCC1)CN(C(=O)c1ccco1)C2` (stereo unspecified) has an INHIBITION of 64.9%. Work on `CCC(C(=O)NCc1cc(N2CCOCC2)ncn1)n1cccn1` (stereo unspecified) yielded an INHIBITION of 36.7%. Compound `COCCOCCNC(=O)c1ccc(N2CCC(C)=N2)cc1` has an INHIBITION of 50.1%. `CN(C)C(=O)c1n[nH]c2c1CN(CC1CCCCC1)C2` was tested, and the INHIBITION was 25.6%. With `O=C(Cc1cccc(F)c1)NCCNc1ncccn1` the INHIBITION was 37.4%. `CN(Cc1ccsc1)C(=O)CN1CCCCC1Cn1cccn1` (stereo unspecified) showed an INHIBITION of -96.9%. `COc1cc(CN(C)C(=O)NCCNC(=O)C2CC2)ccc1SC` was tested, and the INHIBITION was 52.9%. In the case of `Cc1ncsc1CN1CC[C@H]2OCC[C@@]2(C(=O)NC(C)C)C1`, the INHIBITION is reported as 11.1%. `N#Cc1ccc(CNC(=O)NC2CCN(CC(F)F)CC2)cc1` gave an INHIBITION of 26.1%. `CC(=O)Nc1cnc(-n2ccnc2)nc1` showed an INHIBITION of 13.8%. Work on `Cc1nccn1CCCN1CCCC(c2nccn2C)C1` (stereo unspecified) yielded an INHIBITION of 34.2%. For `Cn1cc(NS(=O)(=O)CCOc2ccc(F)cc2)cn1`, the INHIBITION was -15.29%. `Cc1ccc(S(=O)(=O)NC(=O)CCc2ccccc2)cc1N(C)C` was tested, and the INHIBITION was 12.589%. Work on `Cc1nc(CN2CCC(C(=O)O)(n3ccc(C(C)C)n3)CC2)co1` yielded an INHIBITION of -35.2%. In the case of `CC(CCN(C)C)NC(=O)c1cccc(C(F)(F)F)c1F` (stereo unspecified), the INHIBITION is reported as 66.5%. With `CCN(Cc1nccn1C)C1CCN(c2ccccc2)C1=O` (stereo unspecified) the INHIBITION was 42.6%. In the case of `Cc1ncoc1C(=O)N1CCOC(Cc2ccccc2)C1` (stereo unspecified), the INHIBITION is reported as 55%. With `Cc1ccc(NCc2cn3c(n2)CN(Cc2ccc(C)o2)CC3)nn1` the INHIBITION was 29.8%. `CN(C)C(=O)c1nnn(-c2ccc(Br)cc2)n1` gave an INHIBITION of 28.4%. Work on `Cn1cnnc1CNC(=O)c1ccc(Br)cc1O` yielded an INHIBITION of -48.5%. With `O=C(NCC1CCOCC1)c1cc(-c2cccnc2)c2cnccc2n1` the INHIBITION was -4.87%. Compound `CCS(=O)(=O)CCNC1CCN(c2nc3ccc(Cl)cc3s2)CC1` has an INHIBITION of 85.2%. In the case of `CCN(CCS(=O)(=O)c1ccc(Cl)cc1)Cc1ccc(OC)c(OC)c1`, the INHIBITION is reported as 70.5%. For `c1cc2c(cc1CN1CC[C@H]3CO[C@H](CN4CCCC4)[C@H]3C1)OCO2`, the INHIBITION was 10.5%. `CCC1c2ccsc2CCN1C(=O)NCCc1ccccn1` (stereo unspecified) showed an INHIBITION of 0%. `Cn1cc(S(=O)(=O)NC(=O)C2(c3ccccc3)CCC2)cn1` gave an INHIBITION of 2.97%. Work on `Cc1nc(C2CCCN2CC(=O)NCCOc2ccc(F)cc2)no1` (stereo unspecified) yielded an INHIBITION of 55.15%. Compound `Cc1cccc(CN2Cc3nccn3CC(CN3CCOCC3)C2)c1` (stereo unspecified) has an INHIBITION of 43.9%. `CN(C)CCN1CCN(Cc2cccs2)Cc2cccnc21` gave an INHIBITION of 7.53%. `Cn1ncc2c1CCCC2NCc1cc(Br)cs1` (stereo unspecified) showed an INHIBITION of 31.1%. `Cc1nnc(N2CCCC3(CN(Cc4ccc(F)cc4)CCO3)C2)o1` (stereo unspecified) showed an INHIBITION of 57.4%. `O=c1[nH]c(CN2CCCC(Cn3cncn3)C2)nc2ccccc12` (stereo unspecified) showed an INHIBITION of 21.01%. For `O=C(NC1CC2(CCN(CCO)CC2)Oc2ccccc21)c1csnn1` (stereo unspecified), the INHIBITION was 34.9%. For `COCCN1CCC(CN(CC2CCCO2)C(=O)Cc2cccs2)CC1` (stereo unspecified), the INHIBITION was 4.35%. `CCc1nnc(Nc2cccc(C3CCN(c4cnccn4)CC3)n2)s1` gave an INHIBITION of 36.4%. Work on `O=C(NCCc1ccncc1)c1cccc(S(=O)(=O)NC2CC2)c1` yielded an INHIBITION of -78.5%.
